This passage reports growth results from PubChem BioAssay (NCI).

SMILES strings stand for the structures. This is part of a sample that, as a whole, favours compounds with a hit. Of some 83,000 tested, about 20% had one in any assay.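 Results are percent growth after 48 hours of single-concentration exposure. 100 means growth as in untreated cells, lower positive values show inhibition; negative values down to -100 show cell death.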 Values without a mark were called inactive. Active and inactive are the calls of the source. The calls were made as follows: active = growth percent below 10; inactive = the rest.

What all share (assay): NCI-60 one-dose screen, 48 h (100 = growth as untreated, 0 = no growth, -100 = all killed)
Common to all, as to details: 10 µM unless noted

Experiment [1] deals with DU-145 prostate.
Experiment [2] has as its system K-562 leukemia.
In experiment [3] the test system is MALME-3M melanoma.
For experiment [4], the system named is MDA-MB-231 breast.
Experiment [5] deals with RXF 393 renal.
Experiment [6] has as its system SF-268 CNS.
Experiment [7] has as its system SF-295 CNS.
Experiment [8] deals with SF-539 CNS.
Experiment [9] has as its system UACC-257 melanoma.
The test system of experiment [10] is M14 melanoma.
For experiment [11], the system named is HCT-15 colon.
Experiment [12] has as its system HT29 colon.
Experiment [13] has as its system SNB-75 CNS.
The test system of experiment [14] is SNB-19 CNS.
For experiment [15], the system named is U251 CNS.
The subject of experiment [16] is PC-3 prostate.
The test system of experiment [17] is SK-MEL-5 melanoma.
Experiment [18] relates to UACC-62 melanoma.
Experiment [19] relates to LOX IMVI melanoma.
Experiment [20] has as its system SK-MEL-28 melanoma.

On to `Cc1cccc(CC(=O)c2ccccc2)n1`, for which the growth in experiment [1] is 100%; in [2], 81.8%; in experiment [3], 92.1%; in experiment [4] it was 89%; in [5], 91%; in experiment [6] it was 95.5%. For the same compound, the growth in experiment [7] is 85.4%; in [8], 96.8%; in experiment [9] it was 92.7%; in experiment [10], 85.5%; in experiment [11], 93.2%; in [12] it was 82.1%. The growth in [13] was 84.6%; in [14] it was 88.7%; in [15] it was 89.6%; in experiment [16], 80.5%; in [17], 96.6%; in experiment [18] it was 74.7%. In addition, the growth is 76.5% in [19] and 105% in experiment [20].
Consider `CCOC(=O)c1[nH]c(-c2ccc(Cl)cc2)cc1-c1cccnc1`, for which the growth in experiment [1] is 19%; in experiment [2] it was 6.33% (active); in experiment [3] it was 72.7%; in experiment [4], 40.3%; in experiment [5] it was -2.78% (active); in experiment [6], 46.6%. The growth in experiment [7] was 10.9%; in experiment [8], -24.8% (active); in experiment [9], 86.3%; in [10], 14.3%; in experiment [11] it was 21.8%; in [12], 6.32% (active). In addition, the growth was -1.8% (active) in experiment [13]; 52.9% in experiment [14]; 20.8% in experiment [15]; 14% in experiment [16]; 27.1% in [17]; 38.8% in experiment [18]. Also, the growth is 48.5% in [19] and 47.8% in experiment [20].
Regarding `O=C(O)c1ccc2nc(-c3ccc(OCCCCCOc4ccc(-c5nc6ccc(C(=O)O)cc6[nH]5)cc4)cc3)[nH]c2c1`, the growth in experiment [1] is 120%; in experiment [2], 77.6%; in experiment [3], 173%; in experiment [4], 105%; in experiment [5], -11.8% (active); in experiment [6] it was 156%. Besides, the growth in experiment [7] was 123%; in experiment [8], 108%; in [9], 78.8%; in [10], 94.1%; in [11] it was 74.3%; in [12], 51.4%. Also, the growth in experiment [13] is 96%; in experiment [14], 59.6%; in experiment [15], 96.4%; in experiment [16], 90%; in [17] it was 3.26% (active); in [18], 53%. In addition, the growth in experiment [19] was 82%; in [20], 46.9%.
As for `CC(=O)c1ccc2c(c1)C1C=CCC1[C@H](c1cc3c(cc1Br)OCO3)N2` (stereo not given in full), the growth in experiment [1] was -17% (active); in [2] it was 4.19% (active); in experiment [3], 49.7%; in [4] it was 16.9%; in experiment [5] it was -12.4% (active); in experiment [6], 40.6%. Besides, the growth is -36.7% (active) in experiment [7]; -12.1% (active) in [8]; 75% in experiment [9]; -7.21% (active) in experiment [10]; 18.4% in experiment [11]; 4.15% (active) in experiment [12]. The growth in experiment [13] is 30.6%; in experiment [14] it was 44.6%; in experiment [15] it was 14%; in experiment [16], 20.9%; in [17], 9.13% (active); in experiment [18], 34.6%. Further, the growth is -35.6% (active) in [19] and 72.7% in [20].
`CNC(=O)NN`: the growth was 103% in experiment [1]; 109% in experiment [2]; 93.7% in experiment [3]; 108% in experiment [4]; 108% in experiment [5]; 111% in [6]. Besides, the growth in experiment [7] is 99.6%; in experiment [8] it was 97%; in experiment [9], 100%; in experiment [10] it was 98.1%; in experiment [11], 87.3%; in [12], 107%. Also, the growth in experiment [13] is 88.3%; in experiment [14], 105%; in experiment [15] it was 95.2%; in experiment [16], 93.4%; in [17], 103%; in [18] it was 104%. Moreover, the growth was 102% in experiment [19] and 112% in [20].
On to `COc1ccc2c(c1)nnc1c3cccnc3[nH]c21`, for which the growth in [1] was -18.3% (active); in experiment [2] it was -41.1% (active); in experiment [3], 11.4%; in [4], 0.316% (active); in [5], -67.2% (active); in experiment [6], -24.8% (active). The growth in experiment [7] was 39.8%; in [8], -48.7% (active); in experiment [9] it was 33.5%; in [10], 4.79% (active); in experiment [11] it was 12.2%; in experiment [12] it was -27.1% (active). Further, the growth in experiment [13] was -14.2% (active); in [14] it was 11.5%; in experiment [15], -4.49% (active); in experiment [16], 29.3%; in experiment [17] it was 46.2%; in experiment [18], -0.424% (active). In addition, the values for the growth in experiment [19] and in [20] were -30.8% (active) and 31.9%, respectively.
As for `COC(=O)Nc1nc2ccc(Sc3ccccc3)cc2[nH]1`, the growth in [1] was 17.5%; in experiment [2], 5.33% (active); in [3], 41.9%; in [4], 45.6%; in experiment [5] it was 15%; in [6], 37.8%. In addition, the growth in [7] was -16.1% (active); in [8] it was 0.846% (active); in experiment [9], 52.1%; in experiment [10] it was 8.93% (active); in [11] it was 13.8%; in experiment [12], 4.14% (active). In addition, the growth in experiment [13] is 21.7%; in experiment [14], 31.3%; in experiment [15] it was 17%; in [16], 26.6%; in experiment [17], 8.9% (active); in experiment [18] it was 35.9%. The growth in [19] is 19.3%; in experiment [20], 48.9%.
As for `Clc1ccc(OCc2nc(-c3ccccc3)n[nH]2)c(Cl)c1`, the growth in [1] is 109%; in experiment [2] it was 111%; in [3] it was 104%; in experiment [4], 98.8%; in experiment [5] it was 108%; in experiment [6], 96.6%. In addition, the growth in experiment [7] is 97.8%; in [8], 99.4%; in experiment [9], 97.8%; in experiment [10], 106%; in [11], 101%; in [12], 101%. Besides, the growth in experiment [13] was 93.6%; in experiment [14] it was 99.3%; in [15] it was 95.5%; in experiment [16], 87.3%; in experiment [17], 100%; in experiment [18], 95.6%. In addition, the growth in experiment [19] is 94.6%; in [20], 110%.
